PLK1 PBD block: inhibitors of human PLK1 polo-box domain binding; 360,000 compounds, 2.8% hits; Plk1 PBD binding of FITC phosphopeptide, fluorescence polarization; Potency, µM, without a hit: max response, negative = inhibition, hits mostly inhibitors; note: potency is the fitted concentration of half-maximal effect; series mostly up to about 57 µM; % is set by controls: 0 for no effect and ±100 for the full control effect; nearly all actives have a fitted effect of over 65% in size
JMJD2A Tudor: inhibitors of human JMJD2A Tudor domain | O75164 | AlphaScreen JMJD2A-Tudor / H3K4me3 peptide binding | Potency, µM (doses to about 114 µM), for inactives: top-dose activity change, negative = inhibition, hits mostly inhibitors | 390,000 compounds, 4.4% hits; note: potency is the fitted concentration of half-maximal effect; % is set by controls: 0 for no effect and ±100 for the full control effect; nearly all actives have a fitted effect of over 50% in size
G9a inh: blocks human histone lysine methyltransferase G9a; Q96KQ7; G9a H3K9 monomethylation, AlphaScreen, 2 h; Potency, µM (titrated, usually from 102 µM), inactives show at the top dose activity, negative = inhibition, usual class: inhibitors; 350,000 compounds, 8.8% hits; note: potency is the fitted concentration of half-maximal effect; % is set by controls: 0 for no effect and ±100 for the full control effect; nearly all actives have a fitted effect of over 75% in size
Target sequence (Q96KQ7 913-1193 limits assumed): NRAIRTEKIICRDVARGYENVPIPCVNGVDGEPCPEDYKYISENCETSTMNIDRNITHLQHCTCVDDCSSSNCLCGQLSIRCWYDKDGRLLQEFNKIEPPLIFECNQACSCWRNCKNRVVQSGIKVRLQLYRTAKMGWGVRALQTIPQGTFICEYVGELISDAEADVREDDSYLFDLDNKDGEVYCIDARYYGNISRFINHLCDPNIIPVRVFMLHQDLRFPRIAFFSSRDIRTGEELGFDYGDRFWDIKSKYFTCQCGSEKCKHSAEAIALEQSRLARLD
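AlphaScreen detection with an anti-monomethyl H3K9 antibody quantified product after a 2 h room-temperature reaction containing 500 nM biotinylated H3K9 peptide, 20 µM SAM and 20 nM enzyme, which had been preincubated 15 min with compound.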
HP1b chromo inh: HP1-beta chromodomain-methylated histone interaction inhibition. P83916. AlphaScreen HP1-beta / biotin-H3K9me3 peptide binding. Potency, µM (titrated, usually from 114 µM), for inactives: at the top dose activity change, negative = inhibition, usual class: inhibitors. 390,000 compounds, 0.56% hits. AID 540317; note: potency is the fitted concentration of half-maximal effect; nearly all actives have a fitted effect of over 70% in size
Target sequence (P83916 whole entry, looked up): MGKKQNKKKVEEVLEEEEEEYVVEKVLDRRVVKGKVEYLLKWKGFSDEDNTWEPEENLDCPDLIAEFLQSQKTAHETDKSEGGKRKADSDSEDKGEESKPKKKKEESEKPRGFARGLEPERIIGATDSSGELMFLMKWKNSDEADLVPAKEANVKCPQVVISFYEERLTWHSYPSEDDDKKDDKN
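Compound inhibition of the preformed complex between 50 nM HP1-beta and 50 nM biotinylated H3K9me3 peptide was read by AlphaScreen. Buffer was PBS pH 7.4 with 0.01% Tween-20. Incubations ran 30 min at room temperature, with 10 ug/mL donor/acceptor beads.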
PI5P4Ka inh: PI5P4K alpha (human) kinase inhibition; 330,000 compounds, 1.2% hits; max response, %; AID 652105; PI5P4Kalpha enzyme, ADP-Glo luminescence, 60 min; active compounds read low; active = max response of -50% or lower; inconclusive = between -30% and -50%; inactive = -30% or higher; note: value at the top dose of about 77 µM; % is set by controls: 0 for no effect and ±100 for the full control effect
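Luminescence from ADP-Glo served as readout of PI5P4Kalpha activity in a qHTS format. Reaction: enzyme, substrate, compound, ATP at 5 microM final, 60 min at RT.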
BAZ2B block: blocks human BAZ2B. AID 504333. Potency, µM (highest dose often 114 µM), for inactives: at the highest dose activity change, negative = inhibition, most hits filed as inhibitors. AlphaScreen BAZ2B-H3K14Ac peptide displacement. 360,000 compounds, 4.4% hits; note: potency is the fitted concentration of half-maximal effect; % is set by controls: 0 for no effect and ±100 for the full control effect; nearly all actives have a fitted effect of over 60% in size
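Protein-peptide AlphaScreen: BAZ2B 50 nM, b-H3K14Ac 50 nM, 1x PBS pH 7.4 + 0.01% Tween-20. Preincubation 30 min RT; cpd 30 min RT (top 110 uM); beads 20 min RT, light-protected.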
* hit, by the source's call; ? = inconclusive; . = no result shown; [ ] = remark or other dose. A selection: hits, their analogues and other compounds. The true share with any hit is near 12%. Unless noted, calls come from the whole dose curve; as a rule, active = well fitted curve in the direction sought with a large enough effect; inconclusive = small, poorly fitted or top-dose-only effect, or another doubt; inactive = no such curve, though single readings can be large; an effect the other way counts as inactive or inconclusive.

SMILES | PLK1 PBD block | JMJD2A Tudor | G9a inh | HP1b chromo inh | PI5P4Ka inh | BAZ2B block
Cc1cc(C)c(S(=O)(=O)NCC23C=CC(O2)C2C(=O)N(c4ccccc4)C(=O)C23)c(C)c1 (stereo unspecified) | -8% | 50µM* | -15%[0.501 µM] | ? | . | ?
CCOC(=O)N1CCN(C(=O)c2ccc([N+](=O)[O-])cc2Cl)CC1 | 24µM* | ? | . | 2% | -12 | -3%[0.457 µM]
CCNC(=O)/N=C1/NC(=O)C(C(C)C)O1 (stereo unspecified) | -1% | 7.9µM* | ? | 0% | . | -29%
CN1CCCC2(CCN(C(=O)c3cccc(F)c3)CC2)C1 | . | . | 4%[12.7 µM] | . | . | .
Cc1ccc(S(=O)(=O)N2CCN(Cc3ccco3)CC2)cc1C | 1% | -2% | . | 25% | 4 | -16%
CN(CC(=O)Nc1cccc(F)c1)C(=O)/C=C/c1ccc2ccccc2n1 | 3% | -19% | . | 28% | -19 | ?
CCN(Cc1ccccc1)C(=O)c1sc2nc3n(c(=O)c2c1C)CCCC3 | . | -35% | ? | 19% | . | -14%
CCc1ccc(C(=O)COC(=O)CNC(=O)c2ccc(Br)o2)cc1 | 4% | -4% | 16% | 44% | 3 | -3%
COC(=O)C1=C(C)NC(=O)NC1c1cn(-c2ccccc2)nc1-c1ccc(OC)c(Br)c1 (stereo unspecified) | . | -31% | ? | 13% | . | ?
O=C(O)c1ccc2ncsc2c1 | ? | 20µM* | ? | -23% | ? | 20µM*
c1ccc(-c2cn(C[C@H]3CC[C@H](Cn4cc(-c5ccccn5)nn4)O3)nn2)nc1 | -29% | 0.89µM* | . | -2% | -7 | 0.79µM*
COc1ccccc1Nc1nc(-c2sc(NC(=O)c3ccco3)nc2C)cs1 | -12% | -25% | ? | -8% | -5 | -33%
COc1ccc(C)cc1NC(=O)C(NS(=O)(=O)c1cccs1)c1ccccc1 (stereo unspecified) | . | -3% | 3%[59 µM] | 26% | . | -2%
COC(=O)C1=CN(c2ccc(C(C)(C)C)cc2)C(N)=C(C#N)C1c1ccccc1F (stereo unspecified) | -9% | . | . | . | 5 | .
CCOc1ccc(NC(=O)Cn2ccn(-c3ccc(F)c(F)c3)c(=O)c2=O)cc1 | . | -15% | 3%[59 µM] | 16% | . | -15%
COc1ccc(C(C)=NOC(=O)c2c(-c3ccccc3Cl)noc2C)cc1CN1CCOCC1 | 1% | . | . | . | 3 | .
CC(NC(=O)CNC(=O)c1cccs1)c1cccc(C(F)(F)F)c1 (stereo unspecified) | -2% | -14% | . | 37% | -3 | .
CCN1CCC(=NNC(=O)c2ccco2)CC1 | -9% | 5%[11.4 µM] | 45µM* | 72% | 1 | 7%
Cc1[nH]c2ccccc2c1Cc1n[nH]c(=S)n1C | -10% | 6.3µM* | 2µM* | -43% | -9 | 2%
FC(F)(F)c1n[nH]c(=S)n1/N=C/c1ccco1 | -8% | ? | 3.5µM* | 28% | 5 | -8%
Cc1ccc(-c2cn3cccnc3n2)cc1NC(=O)c1ccc(Br)o1 | -9% | 6% | 18%[59 µM] | 23% | . | 12%
COc1ccc(NC(=O)Nc2c(C)n(C)n(-c3ccccc3)c2=O)cc1 | 2% | -13% | 9%[59 µM] | 16% | 5 | 13%
O=[N+]([O-])c1ccc(OCCCCN2CCCCC2)cc1 | -5% | 4% | ? | 31% | 3 | 0%
[S-]C(=Nc1ccc(Cl)cc1)N[n+]1ccccc1 | 17µM* | -32% | ? | -35% | -9 | -3%
CN(C)c1ccc(NS(=O)(=O)c2ccc(Cl)cc2)cc1 | 4% | 56µM* | 3.5µM* | ? | -1 | 45µM*
O=c1c(-c2ccc(F)cc2)nc2cnc(N3CCNCC3)nc2n1-c1ccccc1 | . | . | -18%[0.501 µM] | . | . | .
CCC(C)NCCCOc1ccc(Cl)cc1C(C)(C)C (stereo unspecified) | -19% | 3.2µM* | 13µM* | ? | 0 | 50µM*
O=C(CCc1ccccn1)N1CCCC(Nc2ccc(F)cc2)C1 (stereo unspecified) | -24% | -22% | . | 17% | 4 | -31%
Cn1ncc2c(Nc3cc(C(F)(F)F)ccc3Cl)ncnc21 | . | -17% | -10%[59 µM] | 23% | . | 3%
CN(C(=S)NC(=O)c1ccc(Cl)cc1)C1CCCCC1 | 21µM* | -33% | 8.9µM* | -22% | -98* | 45µM*

Screening results from PubChem.
